Pf growth 96h: inhibits malaria parasite growth, 96 h; P. falciparum luciferase reporter growth, 96 h; Potency, µM (top dose mostly 28.7 µM), for inactives: at the top dose activity change, negative = inhibition, most hits filed as inhibitors; actives 6.9% (n = 320,000); AID 504834; further: potency means the concentration at half of the fitted maximal effect
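Two parasite generations (96 h, 37 C, 5% CO2) of compound exposure in infected erythrocytes (0.05% parasitemia, 2% hematocrit). Luciferase-reporter P. falciparum; decreased luminescence indicates inhibited growth, aimed at apicoplast-acting delayed death.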
Giardia FBPA inh: blocks Giardia fructose-bisphosphate aldolase activity | A8B2U2 | purified Giardia FBPA | Potency, µM (series often up to 59.6 µM), inactives show at the highest dose activity, negative = inhibition, actives largely listed as inhibitors | actives 0.71% (n = 290,000); further: potency means the concentration at half of the fitted maximal effect; nearly all actives have a fitted effect of over 55% in size
Target sequence (A8B2U2 whole entry, looked up): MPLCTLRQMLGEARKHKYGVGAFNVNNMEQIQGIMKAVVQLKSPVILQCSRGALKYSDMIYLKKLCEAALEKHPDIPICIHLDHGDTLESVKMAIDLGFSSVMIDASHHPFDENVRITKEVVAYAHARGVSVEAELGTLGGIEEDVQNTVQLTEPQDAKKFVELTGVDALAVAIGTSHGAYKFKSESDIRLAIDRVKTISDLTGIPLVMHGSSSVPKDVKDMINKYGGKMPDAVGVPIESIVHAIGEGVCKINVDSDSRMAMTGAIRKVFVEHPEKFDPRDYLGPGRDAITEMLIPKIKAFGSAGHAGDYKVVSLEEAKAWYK
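Giardia FBPA (40 nM reagent) was preincubated 10 min at RT with compound (up to 57.5 uM final), then substrate plus GAPDH/TPI/NAD/arsenate coupling system with diaphorase/resazurin was added; resorufin fluorescence (525/598 nm) was read after 20 min.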
Pf growth 48h: inhibits P. falciparum growth in the first generation, 48 h. Potency, µM (top dose mostly 28.7 µM), for the others: top-dose activity change, negative = inhibition, actives largely listed as inhibitors. actives 5.9% (n = 310,000). AID 504832. P. falciparum luciferase growth in erythrocytes, 48 h; further: potency means the concentration at half of the fitted maximal effect
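Read-out is firefly luciferase luminescence from an integrated reporter in P. falciparum, so falling signal marks reduced parasite growth. Infected erythrocytes were at 2% hematocrit and 0.1% parasitemia (final) in Albumax-supplemented RPMI 1640.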
Sm TGR block: inhibitors of Schistosoma mansoni thioredoxin glutathione reductase | Q962Y6 | purified TGR, DTNB reduction, TNB absorbance 405 nm | Potency, µM (titrated, usually from 114 µM), inactives show at the top dose activity change, negative = inhibition, usual class: inhibitors | actives 3% (n = 360,000); further: potency means the concentration at half of the fitted maximal effect; nearly all actives have a fitted effect of over 60% in size
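First, TGR (20 nM dispensed) and NADPH were mixed with compound. Second, a 15 min room-temperature incubation followed. Third, further NADPH and then DTNB were added to start the reaction. Finally, TNB absorbance was monitored kinetically.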
HCMV inh: blocks human cytomegalovirus replication | AID 1259415 | actives 4.5% (n = 410,000) | activity change, negative = inhibition, % at 57.5 µM | HFF cells, HCMV-luciferase reporter, 72 h; hits give low values; in the data active means activity change below about -60%; inconclusive means no clear call, values can overlap the other calls; inactive means above about -39%
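Two compound doses tested in HFFs infected with HCMV-luciferase, MOI 1 PFU/cell, 72 h at 37C. Lysate luminescence read with OneGlo; data normalized against buffer-only and 10uM Salinomycin inhibitor controls.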
* = called active by the depositor; u = inconclusive; x = not tested or not shown; [ ] = dose if it differs, or a comment. In the library only some 14% were active in any assay of this set; here they are far more common. Unless noted, the call rests on the fitted dose curve; in most records, active means well fitted curve in the direction sought with a large enough effect; inconclusive means small, poorly fitted or top-dose-only effect, or another doubt; inactive means no such curve, though single readings can be large; an effect the other way counts as inactive or inconclusive. On the % scale 0 is the no-effect control and ±100 the full control effect.

SMILES	Pf growth 96h	Giardia FBPA inh	Pf growth 48h	Sm TGR block	HCMV inh
COc1ccc(Cc2nnc(N/N=C/c3ccc(O)cc3)[nH]c2=O)cc1OC	13.1µM*	9.2%	9.28µM*	-9.3%	-99.7*
O=C(Nc1nc2n(n1)C(c1ccccc1)C=C(c1ccccc1)N2)c1ccco1 (stereo not given)	u	2.3%	8.28µM*	1.78µM*	-1.8
Nc1nc(N)nc(-c2ccc(Cl)c(Cl)c2)n1	209.7%	x	114.2%	0.7%	-5.5
COc1cccc(-c2nc3c(C#N)c[nH]n3c2NC2CCCCC2)c1OC	x	x	x	6.5%	-6.1
Cc1cccc(-n2ncc3c2CCCC3NC(=O)C2=CC(=O)CC(C)(C)O2)c1C (stereo not given)	-29.1%	1.6%	-29.6%	-29.4%	-67.6*
Oc1cccc(Nc2nc(N3CCOCC3)nc(N3CCOCC3)n2)c1	u	-12.4%	11.7µM*	-33.0%	26.6
CC(=O)Nc1ccc(S(=O)(=O)NCCC(=O)N2CCN(C(c3ccccc3)c3ccccc3)CC2)cc1	10.4µM*	x	11.7µM*	-5.1%	u
Cc1cc(/C=N/Nc2ncnc(N)c2[N+](=O)[O-])c(C)n1-c1ccccc1	0.0%	u	27.4%	0.0%	-82.6*
Cc1cc(NC(=O)c2ccc3c(c2)N(Cc2cccc(Cl)c2)C(=O)c2ccccc2S3(=O)=O)ccc1Br	x	x	x	1.6%	-8.4
O=C(Nc1cccc(Cl)c1)N1CCC(CO)(CCOc2ccccc2)CC1	13.1µM*	9.8%	-5.6%	4.3%	1.5
O=C(O)c1ccc(Cl)c(S(=O)(=O)Nc2cccc(C(=O)Nc3cccc(C(F)(F)F)c3)c2)c1	10.4µM*	28.1%	6.6%	-0.2%	-9.7
CCn1cc(CNC(=O)c2cccc([N+](=O)[O-])c2)c(C)n1	371.5%	-0.2%	16.3%	-4.5%	-7.5
COc1cccc(/C=N/NC(=O)c2nc(-c3ccccc3)cc(-c3ccccc3)n2)c1	7.0%	-2.2%	10.4µM*	1.0%	-28.1
O=C1CCC/C1=c1\s/c(=C\c2cccnc2)c(=O)n1-c1ccccc1	u	10.8%	u	-18.1%	-78.9*
O[C@@H]1CN(Cc2ccc(-n3cccn3)cc2)CC[C@H]1N1CCN(c2ccccc2F)CC1	10.4µM*	4.3%	u	-17.7%	u
O=C(O)C1Nc2c(cccc2C(F)(F)F)C2C=CCC12 (stereo not given)	4.5%	-7.1%	12.3%[0.00184 µM]	1.41µM*	x
Cc1cc2oc(C(=O)Nc3sc4c(c3C(=O)NCC3CCCO3)CCC4)cc(=O)c2cc1C (stereo not given)	x	x	x	-13.3%	2.8
CCN1CCN(S(=O)(=O)c2ccc(Cl)c(C(=O)N(C)C(c3ccccc3)c3ccccc3)c2)CC1	13.1µM*	x	9.28µM*	30.5%	u
CC(C)OC(=O)CSc1nnc2c(n1)[nH]c1ccc(F)cc12	13.1µM*	-8.5%	5.86µM*	-6.6%	-88.0*
CCN(CC)CCOC(=O)c1ccc(NC(=O)COc2cc(=O)n(CC)c3ccccc23)cc1	u	10.5%	-13.0%	-0.8%	-100.7*
COc1ccc(NC(=O)c2ccco2)cc1NC(=O)c1cccc(C)c1OC	x	x	x	-4.5%	u
CCOc1ccc(N(CC)S(=O)(=O)c2cc(Br)cc3c2N(C(C)=O)C(C)C3)cc1 (stereo not given)	x	x	x	3.1%	-62.9*
COc1ccc(CCNC(=O)CC2Nc3ccccc3NC2=O)cc1OC (stereo not given)	1.47µM*	-16.5%	u	5.9%	-25.5
Cc1ccccc1NC(=S)NC(=O)C1CCCCC1	71.8%	x	u	14.1µM*	42.6
O=C(CC(c1ccc(F)cc1)c1ccco1)N1CCCC1 (stereo not given)	u	2.2%	u	14.1µM*	-5.8
SMILES	Pf growth 96h	Giardia FBPA inh	Pf growth 48h	Sm TGR block	HCMV inh
Cn1c(NC(=O)C[n+]2cc(-c3ccc(Cl)c(Cl)c3)n3c2CCC3)cc(=O)n(C)c1=O	0.828µM*	2.1%	1.31µM*	-3.7%	-31.5
COc1ccccc1-c1cc(C(F)(F)F)nc(S(=O)(=O)CCCC(=O)NCc2ccc(F)cc2)n1	2.94µM*	2.1%	u	u	-98.8*
O=C(Nc1ccccc1Cl)c1ccc2c(=O)n3c(nc2c1)CCC3	324.2%	x	332.0%	-3.3%	27.4
N#Cc1ccc(N2C(=O)[C@@H]3C(C(=O)c4ccc5ccccc5n4)=NN[C@@H]3C2=O)cc1	-14.7%	-12.0%	1.9%	50.1µM*	-10.4
COCCNc1ncnc2c1ncn2[C@H]1CN(Cc2ccccc2)C[C@@H](CO)O1	x	x	x	x	-4.5
CSc1ccccc1OCc1cc(C(=O)NC(C)c2cnn(C)c2)no1 (stereo not given)	u	x	17.2%	-13.2%	71.3
CCOC(=O)c1cccc(NC(=O)C2CCCN(S(=O)(=O)c3c(C)n[nH]c3C)C2)c1 (stereo not given)	u	3.2%	7.4%	-17.7%	-13.6
Cc1sc2nc(SCC(=O)NCc3ccco3)n(C)c(=O)c2c1C	-0.8%	20.5%	-6.3%	-6.8%	u
O=C(c1ccc(NC2=NC3CS(=O)(=O)CC3S2)cc1)N1CCN(c2ccc([N+](=O)[O-])cc2)CC1 (stereo not given)	-8.7%	x	38.3%	-30.6%	52.3
O=C(N/N=C/c1cc(Br)c(O)c(Br)c1)c1cccnc1	19.4%	-22.7%	28.7%	89.1µM*	-0.6
CCOC(=O)N1CC=C2C(C#N)=C(N)C(C#N)(C#N)[C@H](c3ccc(OC(C)C)c(OCC)c3)[C@H]2C1	-19.5%	-7.6%	5.22µM*	-21.7%	25.4
CCCCc1cc(=O)oc2c(C)c(OCC(=O)NCC3CCC(C(=O)O)CC3)ccc12 (stereo not given)	10.4µM*	9.6%	40.3%	9.5%	9.7
Cc1ccc(C(=O)c2c3ccccc3[n+]([O-])n2CCO)cc1	-20.0%	x	4.2%	-1.0%	-3.0
CCn1c(SCC(=O)c2ccc(C)cc2)nnc1-c1ccoc1C	14.7µM*	-11.8%	-10.5%	u	-30.7
CCN(C)C(=O)C1=COC2=NC(=O)N(Cc3cccc(Cl)c3)CCN12	x	x	x	x	-7.1
Cc1ccc(S(=O)(=O)Nc2cc(=O)[nH]c(SCC(=O)Nc3ccccc3Cl)n2)cc1	22.5%[5.75 µM]	-4.7%	-6.9%	x	2.0
Cc1ccc(CN2CCN(C3CCC3)CC2CCO)cc1 (stereo not given)	u	6.8%	3.7%	0.9%	-4.0
O=C(NCCN1CCCCC1)c1cc(Cl)ccc1Cl	4.65µM*	12.1%	0.0%	-20.4%	14.6
CCc1noc(C)c1C(=O)Nc1ccc(C)c(S(=O)(=O)N2CCCCCC2)c1	u	x	10.4µM*	2.9%	-37.9
CCn1ncc(C2=NOC(C(=O)Nc3ccc(C)cc3)C2)c1C (stereo not given)	x	0.5%	8.8%	-0.3%	-30.1
N#Cc1cccc(-c2cc(NCc3ccccc3)ncn2)c1	x	-1.6%	x	x	x
O=C1Nc2ccccc2S/C1=C/Nc1cccc(Cl)c1	18.6%	0.4%	38.3%	-0.3%	25.5
O=C1CCCN1c1ncc(S(=O)(=O)c2ccc([N+](=O)[O-])cc2)s1	4.15µM*	-26.2%	u	49.2%	-23.2
O=C(NCCCN1CCOCC1)c1cc(-c2cccs2)on1	x	11.1%	39.1%	0.0%	16.4
Cc1oc2ncnc(N3CCOCC3)c2c1C(=O)N(Cc1ccccc1)C(C)C	x	x	x	-10.5%	-31.2

From PubChem BioAssay
